Measured values: PubChem BioAssay (NCATS)
Results filed as inconclusive are left out. Activity calls are given as the source filed them. Unless noted, the call rests on the fitted dose curve; in most records, active means well fitted curve in either direction with a large enough effect (not every such curve was filed as active); inconclusive means small, poorly fitted or top-dose-only effect, or another doubt; inactive means flat fitted curve, though single readings scatter.

How the values were obtained:
[1] = AP1 Signaling Pathway (AID 357); conditions: ME-180 AP-1-bla reporter, EGF-induced, beta-lactamase ratio, 5 h; at 7.69 µM (top of the series) unless noted;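 further: ME-180 reporter cells stimulated with EGF at its EC50 level; on the % scale 0 is the no-effect control and ±100 the full control effect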
Procedure, shortened: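 AP-1-bla ME-180 cells, Opti-MEM + 0.5% dialyzed FBS, plated overnight 37 °C. Cpd titration + EC50 EGF, 5 h 37 °C. CCF4 2.5 h RT; ex 405, em 460/530 ratio → %activity, AC50.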

[2] = target: Cytochrome P450 1A2 (Homo sapiens) (UniProt P05177); assay: p450-cyp1a2 (AID 410; calls by dose curve; further: potency means the concentration at half of the fitted maximal effect;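 on activity change, negative = inhibition: -100% = full effect of reference inhibitor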)
Procedure, shortened: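 O-Demethylation of luciferin 6' methyl ether by human CYP1A2 is monitored as luciferase luminescence. Substrate sits at Km (100uM); enzyme is 20nM. Values are scaled to 57 uM furafylline as maximal inhibition.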

[3] = NFAT Signaling Pathway (AID 444); conditions: Jurkat NFAT-bla M1, carbachol, beta-lactamase ratio, 5 h; at 7.69 µM (top of the series) unless noted;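 further: carbachol stimulus at about its EC50 of 1 µM final; on the % scale 0 is the no-effect control and ±100 the full control effect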
Procedure, shortened: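 Read-out: CCF4 FRET ratio (460 nm/530 nm) after 1 h RT dye loading, used for %activity and AC50 from titration series. Cells: Jurkat NFAT-β-lactamase/M1 line, treated with compound plus 1 uM carbachol for 5 h, 37 °C.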

[4] = Stat Signaling Pathway (AID 446); conditions: ME-180 (cervical carcinoma) SIE beta-lactamase reporter, IL-6 stimulated, 5 h; at 7.69 µM (top of the series) unless noted;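 further: ME-180 cervical cancer cells given 40 pM IL-6 alongside compound; SIE-controlled beta-lactamase reporter measured as 460/530 nm FRET emission ratio; on the % scale 0 is the no-effect control and ±100 the full control effect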
Procedure, shortened: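 Overnight-plated ME-180 cells bearing a STAT Inducible Element beta-lactamase reporter; 5 h co-exposure to compound and 40 pM IL-6; values normalized to 300 pM IL-6 and 125 nM JAK inhibitor controls.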

[5] = target: Glucocorticoid receptor (Homo sapiens) (UniProt P04150); assay: GR-GFP Redistribution (AID 450;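 active means compounds whose dose series gives a full or clear partial fitted curve of increased nuclear translocation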; further: potency means the concentration at half of the fitted maximal effect); conditions: U2OS GR-GFP nuclear translocation, laser cytometry, 2 h
[6] = target: Glucocorticoid receptor (Homo sapiens) (UniProt P04150); assay: GR-EFC Redistribution (AID 451; calls by dose curve; further: potency means the concentration at half of the fitted maximal effect); conditions: CHO-K1 GR-EFC translocation, beta-gal luminescence, 2 h
Procedure, shortened: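 Translocation of GR-ED fusion to nuclear EA restores b-gal, read by luminescence after 1 h room-temperature detection. Engineered CHO-K1 biosensor cells, 1,000/well, exposed 2 h at 37 C to titrations up to 46 uM final.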

[7] = target: Mitogen-activated protein kinase 10 (Mus musculus) (UniProt Q61831); assay: JNK3 AlphaScreen Assay (AID 530);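 further: kinase came from lysate of stimulated human HepG2 cells; signal reports phosphorylation of biotinylated GST-cJun 1-79 at Ser73 with 10 µM ATP; on the % scale 0 is the no-effect control and ±100 the full control effect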
Procedure, shortened: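 qHTS titrations with 15 min compound pre-incubation before adding ATP (10 uM final). Read-out: AlphaScreen of Ser73-phosphorylated biotin-GST-cJun using HepG2 lysate JNK3 activated by IL-1β and TNFα.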

[8] = target: 3',5'-cyclic-AMP phosphodiesterase 4B (Homo sapiens) (UniProt Q07343); assay: qHTS Assay for Inhibitors of PDE-IV (AID 607; active means well fitted activation curve with a large enough effect in the main read-out, with a control signal flat, not every such curve was filed as active; further: % of control where 0% means no effect)
Procedure, shortened: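 Live HEK293 cells with a modified cyclic nucleotide-gated (CNG) channel report intracellular cAMP via membrane-potential dye fluorescence (ex 535/em 590 nm). Endogenous PDE-IV was targeted. Compounds were tested at up to 22.9 uM final; RO 20-1724 100 uM served as control.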

[9] = target: Lysosomal acid glucosylceramidase (Homo sapiens) (UniProt P04062); assay: Glucocerebrosidase-p2 (AID 348; in the data active means potency below about 10 µM; further: potency means the concentration at half of the fitted maximal effect); conditions: purified GBA, blue fluorogenic substrate, 40 min
Procedure, shortened: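 Normal human glucocerebrosidase (0.2 nM) with blue fluorogenic substrate (80 uM final) in citrate/phosphate pH 5.9 with 10mM sodium taurocholate, 0.01% tween-20; 40 min RT, NaOH/glycine stop; fluorescence Ex 365/Em 440; AC50 from a titration from 0.6 nM upwards.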

[10] = target: Cytochrome P450 3A4 (Homo sapiens) (UniProt P08684); assay: qHTS Assay for Activators of Cytochrome P450 3A4 (AID 885; active means well fitted curve in the direction sought with a large enough effect; an effect the other way counts as inactive or inconclusive; further: nearly all actives have a fitted effect of over 65% in size)
Procedure, shortened: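 Using 20nM recombinant human CYP3A4 in potassium phosphate (200mM), substrate Luciferin-PPXE at 25uM, luminescent luciferin detection followed a 60-min RT NADPH reaction; data scaled to 57 uM ketoconazole.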

[11] = target: Cytochrome P450 2C19 (Homo sapiens) (UniProt P33261); assay: qHTS Assay for Inhibitors and Substrates of Cytochrome P450 2C19 (AID 899; active means well fitted curve in the direction sought with a large enough effect; an effect the other way counts as inactive or inconclusive; further: nearly all actives have a fitted effect of over 60% in size; further: potency means the concentration at half of the fitted maximal effect)
Procedure, shortened: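 Luminescence readout of luciferin formed from 10uM Luciferin-H EGE (KM level) by 5 nM CYP2C19 in 50mM KPO4. 60 min NADPH-driven reaction at 37C after 10 min compound preincubation; data scaled to 57uM ketoconazole inhibition.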

[12] = target: Guanine nucleotide-binding protein G(i) subunit alpha-1 (Homo sapiens) (UniProt P63096); assay: qHTS Assay for Inhibitors of RGS12 GoLoco Motif Activity (Green Fluorophore) (AID 879; active means well fitted curve in the direction sought with a large enough effect; an effect the other way counts as inactive or inconclusive;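 further: 0% = labeled peptide with Gαi1 and full inhibition = labeled peptide alone without protein; negative values mean loss of peptide binding seen as reduced polarization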)
Procedure, shortened: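 A drop in FITC polarization marked displacement of the FITC-tagged RGS12 GoLoco peptide (10 nM) from Gαi1 (50 nM). Compounds were incubated 10 min at room temperature in Tris pH 7.5 buffer containing 150 mM NaCl, 0.1 mM GDP and 0.05% NP40; unlabeled peptide titration served as control.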

[13] = target: Cytochrome P450 2D6 (Homo sapiens) (UniProt P10635); assay: qHTS Assay for Inhibitors and Substrates of Cytochrome P450 2D6 (AID 891; active means well fitted curve in the direction sought with a large enough effect; an effect the other way counts as inactive or inconclusive;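 further: luciferin methyl ether substrate demethylated by CYP2D6 with NADPH regeneration; on the % scale 0 is the no-effect control and ±100 the full control effect; nearly all actives have a fitted effect of over 60% in size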)
Procedure, shortened: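 Luminescent read-out of luciferin formed by 5 nM human CYP2D6 demethylating 30 uM Luciferin-ME EGE (Km level) over 60 min at room temperature after NADPH regeneration addition. Data normalized to full inhibition by 1.43 uM quinidine.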

[14] = qHTS Assay for Identification of Small Molecule Agonists for Thrombopoietin (TPO) Signaling Pathway (AID 917; active means well fitted curve in the direction sought with a large enough effect; an effect the other way counts as inactive or inconclusive; further: on the % scale 0 is the no-effect control and ±100 the full control effect)
Procedure, shortened: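 Human TPO receptor–transfected Ba/F3 cells (murine, IL-3-dependent) in IL-3-deficient medium; compounds plus TPO at EC50, 26 pM final; 24 hrs, 37 C; GpIIb-luciferase luminescence after 10 min RT detection.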

[15] = target: Muscarinic acetylcholine receptor M1 (Rattus norvegicus) (UniProt P08482); assay: qHTS Assay for Antagonists of Acetylcholine Muscarinic M1 Receptor: Measurement of IP-One Response (AID 944; active means well fitted curve in the direction sought with a large enough effect; an effect the other way counts as inactive or inconclusive; further: nearly all actives have a fitted effect of over 75% in size)
Procedure, shortened: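 Antagonist mode with rat M1 receptor transfected into CHO cells. Compound is added first for 10 min, carbachol at its EC80 follows for 30 min, and lysis reagents then allow TR-FRET detection of accumulated IP1.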

[16] = target: Pyruvate kinase (Leishmania mexicana) (UniProt Q27686); assay: qHTS Validation Assay for Inhibitors of Leishmania Mexicana Pyruvate Kinase (AID 945; active means well fitted curve in the direction sought with a large enough effect; an effect the other way counts as inactive or inconclusive;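 further: 0% = DMSO only neutral control wells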)
Procedure, shortened: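 qHTS eight-point titrations against 0.2 nM LmPYK (E451W) in imidazole buffer pH 7.2 with 0.5 mM PEP, 0.1 mM ADP; 1 h, room temperature. Readout: PKLight luminescence, normalized to neutral DMSO wells.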

[17] = target: Pyruvate kinase PKM (Homo sapiens) (UniProt P14618); assay: qHTS Assay for Activators of Human Muscle Pyruvate Kinase (AID 954; active means well fitted curve in the direction sought with a large enough effect, not every such curve was filed as active;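 further: 0% = uninhibited enzyme and -100% = no enzyme or full thiadiazolimine inhibition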)
Procedure, shortened: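 Screening used highly purified human pyruvate kinase M2 under submaximal activity, with PEP at its Km and ADP below Km. After an hour at room temperature, ATP was read by luciferase luminescence.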

[18] = target: Alpha-galactosidase A (Homo sapiens) (UniProt P06280); assay: Counterscreen for Glucocerebrosidase Inhibitors: qHTS Assay for Human alpha-Galactosidase at pH 4.5 (AID 992; active means well fitted curve in the direction sought with a large enough effect; an effect the other way counts as inactive or inconclusive; further: 0% is about no effect)
Procedure, shortened: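 Each compound is preincubated briefly with 2 nM enzyme before substrate addition (80 uM); plates then sit 20 min at ambient temperature, are quenched with 1M NaOH/1M glycine, and read fluorometrically.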

[19] = target: alpha-glucosidase (Oryza sativa, rice) (UniProt Q653V4); assay: Counterscreen for Glucocerebrosidase Inhibitors: qHTS Assay for Rice alpha-Glucosidase at pH 5.0 (AID 997; active means well fitted curve in the direction sought with a large enough effect; an effect the other way counts as inactive or inconclusive;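 further: 0% = full activity with enzyme and -100% = basal without enzyme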)
Procedure, shortened: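 Endpoint fluorogenic assay at pH 5.0: compounds (0.7 nM to 77 uM) titrated against 4 nM rice enzyme and 400 uM 4-MU-alpha-glucoside for 20 min at room temperature; NaOH/glycine stop, read ex 365/em 440 nm, Hill-fitted AC50.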

Sequence of Glucocorticoid receptor (Homo sapiens) (P04150 whole entry, looked up, the tested form may be a part): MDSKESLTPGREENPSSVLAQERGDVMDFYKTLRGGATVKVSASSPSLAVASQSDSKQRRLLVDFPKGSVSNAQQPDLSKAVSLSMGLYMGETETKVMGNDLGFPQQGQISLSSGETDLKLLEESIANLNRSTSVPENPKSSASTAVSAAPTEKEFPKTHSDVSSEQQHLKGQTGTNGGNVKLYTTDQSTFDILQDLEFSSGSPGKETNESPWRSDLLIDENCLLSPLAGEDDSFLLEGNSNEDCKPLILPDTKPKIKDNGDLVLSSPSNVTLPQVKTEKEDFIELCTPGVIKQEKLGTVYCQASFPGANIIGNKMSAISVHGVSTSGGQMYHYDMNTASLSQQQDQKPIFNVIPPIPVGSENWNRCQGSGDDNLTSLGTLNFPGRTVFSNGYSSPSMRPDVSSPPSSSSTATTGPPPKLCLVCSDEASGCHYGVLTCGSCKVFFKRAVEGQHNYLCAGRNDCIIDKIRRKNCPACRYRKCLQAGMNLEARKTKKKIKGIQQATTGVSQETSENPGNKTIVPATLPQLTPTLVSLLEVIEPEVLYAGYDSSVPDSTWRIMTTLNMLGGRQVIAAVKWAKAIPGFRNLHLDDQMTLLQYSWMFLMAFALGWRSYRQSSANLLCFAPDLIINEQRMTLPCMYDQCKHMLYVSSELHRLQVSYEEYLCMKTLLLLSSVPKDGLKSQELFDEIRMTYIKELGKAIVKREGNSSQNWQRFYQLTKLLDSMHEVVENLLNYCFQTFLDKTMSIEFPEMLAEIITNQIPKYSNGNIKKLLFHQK
Sequence of 3',5'-cyclic-AMP phosphodiesterase 4B (Homo sapiens) (Q07343 whole entry, looked up): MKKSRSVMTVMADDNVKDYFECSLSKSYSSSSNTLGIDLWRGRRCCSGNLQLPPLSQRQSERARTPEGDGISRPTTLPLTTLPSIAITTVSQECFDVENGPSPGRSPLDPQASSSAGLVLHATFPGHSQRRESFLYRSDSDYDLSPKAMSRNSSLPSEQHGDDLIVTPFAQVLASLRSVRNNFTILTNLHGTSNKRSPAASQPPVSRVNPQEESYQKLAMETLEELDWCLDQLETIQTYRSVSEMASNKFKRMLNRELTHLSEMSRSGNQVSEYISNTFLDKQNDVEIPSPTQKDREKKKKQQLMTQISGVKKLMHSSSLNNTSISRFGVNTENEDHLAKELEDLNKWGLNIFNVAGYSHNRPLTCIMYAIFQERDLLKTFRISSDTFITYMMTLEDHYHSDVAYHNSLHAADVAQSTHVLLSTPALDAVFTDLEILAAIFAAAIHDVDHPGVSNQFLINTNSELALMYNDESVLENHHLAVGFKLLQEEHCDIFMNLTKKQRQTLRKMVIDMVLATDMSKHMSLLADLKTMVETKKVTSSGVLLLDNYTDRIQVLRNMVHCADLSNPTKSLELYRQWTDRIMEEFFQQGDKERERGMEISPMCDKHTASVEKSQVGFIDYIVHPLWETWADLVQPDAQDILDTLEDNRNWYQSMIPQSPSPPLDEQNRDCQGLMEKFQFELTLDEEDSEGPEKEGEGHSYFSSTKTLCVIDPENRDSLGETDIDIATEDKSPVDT
Sequence of Cytochrome P450 1A2 (Homo sapiens) (P05177 whole entry, looked up): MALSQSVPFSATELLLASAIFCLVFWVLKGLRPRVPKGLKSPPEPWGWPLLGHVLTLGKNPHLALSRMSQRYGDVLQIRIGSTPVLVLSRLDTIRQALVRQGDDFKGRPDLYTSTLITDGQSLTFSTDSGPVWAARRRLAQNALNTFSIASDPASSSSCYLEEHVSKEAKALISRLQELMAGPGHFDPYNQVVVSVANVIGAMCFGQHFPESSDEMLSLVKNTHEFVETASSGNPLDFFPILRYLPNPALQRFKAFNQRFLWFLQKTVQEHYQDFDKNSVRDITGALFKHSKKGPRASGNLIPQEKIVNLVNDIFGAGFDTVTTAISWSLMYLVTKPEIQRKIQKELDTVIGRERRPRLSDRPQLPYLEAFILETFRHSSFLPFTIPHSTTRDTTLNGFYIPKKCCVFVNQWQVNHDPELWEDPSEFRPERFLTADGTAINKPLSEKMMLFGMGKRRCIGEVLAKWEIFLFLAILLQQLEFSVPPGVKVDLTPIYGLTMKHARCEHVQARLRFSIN
Sequence of Cytochrome P450 2C19 (Homo sapiens) (P33261 whole entry, looked up): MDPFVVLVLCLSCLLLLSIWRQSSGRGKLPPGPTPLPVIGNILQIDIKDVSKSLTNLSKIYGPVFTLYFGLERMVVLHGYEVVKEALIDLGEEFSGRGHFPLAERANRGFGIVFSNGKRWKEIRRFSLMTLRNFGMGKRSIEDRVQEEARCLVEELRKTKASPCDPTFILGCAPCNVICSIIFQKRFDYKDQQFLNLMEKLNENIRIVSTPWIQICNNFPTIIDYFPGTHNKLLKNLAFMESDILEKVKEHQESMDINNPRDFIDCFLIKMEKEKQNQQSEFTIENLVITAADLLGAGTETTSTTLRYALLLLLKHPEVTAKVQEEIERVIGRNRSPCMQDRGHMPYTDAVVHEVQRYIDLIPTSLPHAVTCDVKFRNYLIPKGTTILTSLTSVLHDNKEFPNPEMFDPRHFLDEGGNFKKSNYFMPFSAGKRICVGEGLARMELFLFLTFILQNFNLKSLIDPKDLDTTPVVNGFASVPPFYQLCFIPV
Sequence of Cytochrome P450 2D6 (Homo sapiens) (P10635 whole entry, looked up): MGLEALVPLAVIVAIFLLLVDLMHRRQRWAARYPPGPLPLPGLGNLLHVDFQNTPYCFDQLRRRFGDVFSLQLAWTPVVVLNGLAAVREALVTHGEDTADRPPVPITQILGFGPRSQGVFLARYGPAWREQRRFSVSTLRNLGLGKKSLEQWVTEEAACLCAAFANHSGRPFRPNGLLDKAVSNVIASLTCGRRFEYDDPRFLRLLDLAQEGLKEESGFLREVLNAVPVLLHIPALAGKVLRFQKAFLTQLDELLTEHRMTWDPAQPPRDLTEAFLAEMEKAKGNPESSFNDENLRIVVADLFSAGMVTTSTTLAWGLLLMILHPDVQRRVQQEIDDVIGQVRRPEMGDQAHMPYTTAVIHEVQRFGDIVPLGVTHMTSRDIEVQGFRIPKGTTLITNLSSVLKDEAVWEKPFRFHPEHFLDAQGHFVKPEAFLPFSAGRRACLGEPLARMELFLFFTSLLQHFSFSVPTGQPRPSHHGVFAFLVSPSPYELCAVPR
Sequence of Pyruvate kinase PKM (Homo sapiens) (P14618 whole entry, looked up): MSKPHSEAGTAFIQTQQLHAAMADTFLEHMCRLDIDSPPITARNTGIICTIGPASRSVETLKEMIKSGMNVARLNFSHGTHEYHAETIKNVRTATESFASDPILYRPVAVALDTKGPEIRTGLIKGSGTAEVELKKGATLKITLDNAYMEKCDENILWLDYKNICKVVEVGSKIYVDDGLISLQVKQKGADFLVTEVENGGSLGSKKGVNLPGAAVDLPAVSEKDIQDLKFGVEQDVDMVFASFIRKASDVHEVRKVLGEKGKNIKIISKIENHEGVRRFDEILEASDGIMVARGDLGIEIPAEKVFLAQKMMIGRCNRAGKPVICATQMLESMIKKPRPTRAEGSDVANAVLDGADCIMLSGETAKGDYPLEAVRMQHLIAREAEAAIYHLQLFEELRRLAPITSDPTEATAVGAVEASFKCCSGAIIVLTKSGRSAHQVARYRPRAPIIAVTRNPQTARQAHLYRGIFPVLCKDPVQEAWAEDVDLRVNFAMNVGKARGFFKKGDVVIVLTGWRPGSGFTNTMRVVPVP
Sequence of Lysosomal acid glucosylceramidase (Homo sapiens) (P04062 whole entry, looked up): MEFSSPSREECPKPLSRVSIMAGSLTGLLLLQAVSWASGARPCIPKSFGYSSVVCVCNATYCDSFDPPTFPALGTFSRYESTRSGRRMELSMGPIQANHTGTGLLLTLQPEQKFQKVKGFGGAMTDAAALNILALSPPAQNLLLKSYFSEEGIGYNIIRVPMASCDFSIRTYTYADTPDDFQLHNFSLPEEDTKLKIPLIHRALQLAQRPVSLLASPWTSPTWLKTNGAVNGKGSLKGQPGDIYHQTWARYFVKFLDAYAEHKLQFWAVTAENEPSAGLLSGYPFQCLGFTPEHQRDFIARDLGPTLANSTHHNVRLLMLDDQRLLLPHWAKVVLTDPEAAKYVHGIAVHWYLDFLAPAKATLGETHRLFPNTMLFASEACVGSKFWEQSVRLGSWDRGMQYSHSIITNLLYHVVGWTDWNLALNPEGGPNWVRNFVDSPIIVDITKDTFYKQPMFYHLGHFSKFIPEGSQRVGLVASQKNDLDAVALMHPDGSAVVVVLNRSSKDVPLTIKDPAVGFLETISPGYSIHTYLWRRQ
Sequence of Alpha-galactosidase A (Homo sapiens) (P06280 whole entry, looked up): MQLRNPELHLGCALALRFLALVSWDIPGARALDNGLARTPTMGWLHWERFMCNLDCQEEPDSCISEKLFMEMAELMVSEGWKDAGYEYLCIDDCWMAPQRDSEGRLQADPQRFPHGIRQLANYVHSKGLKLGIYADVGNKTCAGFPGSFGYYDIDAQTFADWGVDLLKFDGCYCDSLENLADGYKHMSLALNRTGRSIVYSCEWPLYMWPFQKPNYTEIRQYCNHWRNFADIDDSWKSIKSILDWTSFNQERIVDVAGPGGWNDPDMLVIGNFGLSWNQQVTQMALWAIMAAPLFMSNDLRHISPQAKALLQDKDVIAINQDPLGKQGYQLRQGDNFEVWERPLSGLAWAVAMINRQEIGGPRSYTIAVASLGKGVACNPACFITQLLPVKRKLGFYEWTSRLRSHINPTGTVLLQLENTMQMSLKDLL
Sequence of Guanine nucleotide-binding protein G(i) subunit alpha-1 (Homo sapiens) (P63096 whole entry, looked up): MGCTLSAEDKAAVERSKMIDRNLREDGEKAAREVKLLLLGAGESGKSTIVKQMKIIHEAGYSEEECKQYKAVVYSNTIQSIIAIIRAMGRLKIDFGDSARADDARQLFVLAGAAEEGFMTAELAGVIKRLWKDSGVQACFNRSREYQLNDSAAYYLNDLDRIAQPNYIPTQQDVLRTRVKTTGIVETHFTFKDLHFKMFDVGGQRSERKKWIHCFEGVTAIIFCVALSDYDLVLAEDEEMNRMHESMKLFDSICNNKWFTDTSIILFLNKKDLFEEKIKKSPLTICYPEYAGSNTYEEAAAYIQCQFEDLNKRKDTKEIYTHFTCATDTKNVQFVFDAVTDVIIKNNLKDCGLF

COc1cc2nc(N(C)CCCNC(=O)[C@@H]3CCCO3)nc(N)c2cc1OC
inactive: activity change, negative = inhibition [1] 7.7% [at 17.2 µM] | Potency [2] | activity change, negative = inhibition [3] -29.6% [at 17.2 µM] | activity, negative = inhibition [4] 2.71% [at 17.2 µM] | Potency [5] > 20.6 µM | Potency [6] > 20.6 µM | Potency [7] | Potency [8]

CN1C[C@H](c2ccccc2)C(O)([C@]2(c3ccccc3)CN(C)C[C@@H](c3ccccc3)C2=O)[C@H](c2ccccc2)C1 (stereo partly drawn)
inactive: activity change, negative = inhibition [1] 0.442% | Potency [2] | activity change, negative = inhibition [3] -6.86% | activity, negative = inhibition [4] 10% | Potency [5] > 46 µM | Potency [6] > 9.22 µM | Potency [7] | Potency [8]

Cc1cc(O)c(C(C)C)cc1C1(c2cc(C(C)C)c(O)cc2C)OC(=O)c2ccccc21
active: Potency [11] 3.16 µM
inactive: Potency [9] > 11.4 µM | Potency [5] > 46 µM | Potency [6] > 9.22 µM | Potency [7] | Potency [8] | Potency [10]

Cc1n[nH]c2ccccc2c1=O
active: Potency [2] 0.398 µM
inactive: activity change, negative = inhibition [1] -6.55% | activity change, negative = inhibition [3] -1.3% | activity, negative = inhibition [4] 10.2% | Potency [5] > 46 µM | Potency [6] > 9.22 µM | Potency [7] | Potency [8]

CSc1ccc(NC(=O)Nc2cc(C)ccn2)cc1
active: Potency [2] 0.501 µM
inactive: activity change, negative = inhibition [1] 0.23% | activity change, negative = inhibition [3] -18.9% | activity, negative = inhibition [4] -7.77% | Potency [5] > 46 µM | Potency [6] > 9.22 µM | Potency [7] | Potency [8]

CSc1nc(N)c2ncn([C@@H]3O[C@@H](COP(=O)(O)OP(=O)(O)OP(=O)(O)O)[C@@H](O)[C@H]3O)c2n1
inactive: activity change, negative = inhibition [1] 18.4% [at 38 µM] | Potency [2] | activity change, negative = inhibition [3] 0.479% [at 38 µM] | activity, negative = inhibition [4] -1.18% [at 38 µM] | Potency [5] > 46 µM | Potency [6] > 46 µM | Potency [7] | Potency [8] | outcome [12] | Potency [13] | Potency [11] | outcome [14] | Potency [15] | outcome [16] | outcome [17] | outcome [18] | Potency [19]

C[N+](C)(C)/N=C\c1ccc(O)c(O)c1
active: Potency [2] 10 µM
inactive: activity change, negative = inhibition [1] 4.59% | activity change, negative = inhibition [3] 8.29% | activity, negative = inhibition [4] 3.02% | Potency [5] > 46 µM | Potency [6] > 9.22 µM | Potency [7] | Potency [8]

N[C@H](COP(=O)(O)O)C(=O)O
inactive: activity change, negative = inhibition [1] -5.61% [at 38 µM] | Potency [2] | activity change, negative = inhibition [3] 1.24% [at 38 µM] | activity, negative = inhibition [4] 20.2% [at 38 µM] | Potency [5] > 46 µM | Potency [6] > 46 µM | Potency [8] | Potency [13] | Potency [11]
